Laboratory results from ChEMBL document CHEMBL3988442, “University of Dundee, Small-Polar-MMV Screening Library” (2021).
Screen size: about 69,000 compounds; about 1,000 (1.4%) showed an effect of 50% or more. This is one part of a sample in which strong results are shown more often than they occur.

Test system: Leishmania donovani
Experiment: Leishmania intramacrophage assay
Format: functional, organism-based
Design: scale not given: in the data most compounds retested in dose-response had high values

Compound | Percent Effect (30.3 µM, […]) | Percent Effect (30 µM)
CCCOc1cccc(-c2nc3c([nH]2)CCNC3)c1 | 25.72% | 
Cc1cc(N2CCC(N(C)C(=O)c3ccccc3F)CC2)nc(C)n1 | 35.99% | 
O=C(c1ccc(F)c(F)c1)N1CCCCC1c1nc[nH]n1 (stereo not given) | -8.926% | 
Cc1cc(C)n(-c2cncc(N3CCC(C(=O)N(C)C)CC3)n2)n1 | -6.574% | 
c1ccc(CN2CCC(CCNc3ncnc4c3CCNCC4)C2)cc1 (stereo not given) | -39.7% | 
COc1ccc(CN2C[C@@H](CN(C)CCO)[C@@H](CO)C2)cc1Cl | 33.72% | 
CS(=O)(=O)N1C[C@H]2N(c3ncccn3)CCC[C@@]2(C(=O)NCC2CC2)C1 | 51.67% | 
Cn1ccnc1SCCNC1CCN(c2nc3ccccc3s2)CC1 | 43.39% | 
CCO[C@H]1CO[C@@]2(CCN(Cc3ccc4c(c3)OCO4)C2)C1.O=C(O)C(F)(F)F | 9.141% | 
CC(=O)Nc1nc(C(=O)N2CCCC2c2noc(C(C)C)n2)cs1 (stereo not given) | -12.95% | 
Cc1nnc(N2CCO[C@H]3[C@@H](OCc4ccccn4)CC[C@@H]32)s1.O=C(O)C(F)(F)F.O=C(O)C(F)(F)F | -5.183% | 
O=C(CC1CC1)NCc1cn2c(n1)CN(C(=O)C1CCOCC1)CC2 | -40.34% | 
CC1(C)Cc2c(cnn2-c2ccccc2)C(NC2CCSCC2)C1 (stereo not given) | 17.91% | 
Cc1ccc(-n2cnc(Cl)c2CO)cc1 | 12.87% | 
Fc1cccc(Nc2nc(N3CCCC3)nc3c2CNCC3)c1 | 99.78% | 
COC1COC2(CCN(C(=O)c3ccccc3F)CC2)C1 (stereo not given) | 35.35% | 
Cc1noc([C@@]23CCO[C@@H]2CCN(S(=O)(=O)c2cccnc2)C3)n1 | 57.7% | 
Cn1cc(-c2nnn3c2COC(CNC(=O)c2cccs2)C3)cn1 (stereo not given) | 37.28% | 
Cc1cc(Nc2cnccn2)nc(C2CCCN(CCO)C2)n1 (stereo not given) | 56.31% | 
Cc1nnc([C@@]23CCO[C@@H]2CCN(S(=O)(=O)c2ccccc2)C3)o1 | 56.06% | 
O=C(NCCn1nc2ccccn2c1=O)c1sccc1-c1ccccc1 |  | 25.6%
O=C(c1cc(-c2cn[nH]c2)nc2cc(F)ccc12)N1CCS(=O)(=O)CC1 | 4.667% | 
Cc1cnccc1CNCc1ccc(OC23CCCN(CC2)C3)cc1 (stereo not given) | 13.67% | 
CC(C)CCNC(=O)c1c(-n2cnnn2)sc2c1CCCC2 | -26.12% | 
Cc1nn(C)cc1-c1cc(C(F)(F)F)nc(NC2CCN(C)CC2)n1 | 7.809% | 
